Reference: PubChem BioAssay AID588453 (National Center for Advancing Translational Sciences (NCATS), 2011)
In all, about 390,000 compounds went through this assay and about 4,000 (1%) were called active. About 4% were inconclusive and are not listed. The sample as a whole holds a higher share of actives than the screen did. A number with no mark means an inactive call. Calls follow the shape of the dose curve; as a rule, active = well fitted inhibition curve with a large enough effect; inconclusive = small, poorly fitted or top-dose-only effect; inactive = no such curve, though single readings can be large or run the other way.

What follows are compounds tested against Thioredoxin reductase 1, cytoplasmic (Rattus norvegicus) (UniProt O89049) (assay: qHTS Assay for Inhibitors of Mammalian Selenoprotein Thioredoxin Reductase 1 (TrxR1): qHTS). Conditions: recombinant rTrxR1, NADPH fluorescence consumption, selenite substrate; series mostly up to 114 µM; activity change, negative = inhibition: at the top concentration.
Sequence of Thioredoxin reductase 1, cytoplasmic (Rattus norvegicus) (O89049 whole entry, looked up): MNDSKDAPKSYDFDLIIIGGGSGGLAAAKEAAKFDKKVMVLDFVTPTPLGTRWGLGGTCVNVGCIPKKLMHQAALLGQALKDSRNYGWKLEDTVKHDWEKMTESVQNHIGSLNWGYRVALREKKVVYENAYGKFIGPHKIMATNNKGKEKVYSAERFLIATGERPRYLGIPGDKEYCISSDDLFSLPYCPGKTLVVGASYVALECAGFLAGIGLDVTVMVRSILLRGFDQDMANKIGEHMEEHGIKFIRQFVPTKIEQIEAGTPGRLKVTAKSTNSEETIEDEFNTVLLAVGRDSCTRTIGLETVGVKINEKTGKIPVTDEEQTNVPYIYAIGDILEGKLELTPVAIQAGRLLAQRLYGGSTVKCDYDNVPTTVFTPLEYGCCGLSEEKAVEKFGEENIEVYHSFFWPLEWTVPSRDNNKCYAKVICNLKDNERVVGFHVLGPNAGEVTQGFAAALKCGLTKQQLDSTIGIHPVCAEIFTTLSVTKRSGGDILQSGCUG
From the text: The selenoprotein thioredoxin reductase (TrxR; EC 1.8.1.9) is a FAD containing homodimeric pyridine nucleotide-disulfide oxidoreductase with many cellular roles. Together with NADPH and its prime substrate thioredoxin (Trx), the enzyme forms the core of the Trx system. The mammalian Trx system exerts a wide spectrum of functions including redox regulation, antioxidant defense, regulation of transcription factors as well as support of cell growth and replication. Many of these functions involve the reduction of Trx, which may subsequently reduce a number of different substrates including ribonucleotide reductase, peroxiredoxins or NFkB. Mammalian TrxR itself also has a broad substrate specificity, reducing both protein and non-protein substrates, including low molecular weight compounds such as dehydroascorbate, lipoic acid, ubiquinone, and juglone. In addition, several drugs in clinical use for anticancer treatment are indeed known to target TrxR1.
This BioAssay is a validation of an NADPH fluorescence-based, dual-purpose qHTS rTrxR1 assay designed to find potential inhibitors and substrates of rTrxR1. For this particular BioAssay, actives are potential inhibitors. See related BioAssay for substrate data deposition.
NIH Molecular Libraries Probe Production Network [MLPCN]
NIH Chemical Genomics Center [NCGC]
Assay Provider: Elias Arner, Karolinska Institute
Assay protocol: 2 uL of reagents (buffer in column 4 as negative control and 90 nM rTrxR1 in columns 1-3 and 5-48) were dispensed into Greiner black solid-bottom 1,536-well assay plates, followed by 1 uL of NADPH (400 uM final concentration) to each well. The plates were centrifuged at 1000 rpm for 15 seconds and subsequently incubated for 5 min at room temperature (~22 deg C) to allow for rTrxR1 reduction. Compounds (23 nL) were then transferred via Kalypsys pin tool equipped with 1536-pin array (10 nL slotted pins, V&P Scientific, San Diego, CA). In addition, a duplicate 2-fold serial dilution of the control compounds auranofin, a known gold-based TrxR1 inhibitor, and juglone (5-hydroxy-1,4-naphthoquinone), a natural TrxR1 substrate, were pin-transferred to columns 2 and 3, respectively. After incubation for 15 min at room temperature (~22 deg C), 1 uL of selenite (400 uM final concentration) were dispensed to each well. The plate was immediately transferred to a ViewLux high-throughput CCD imager (PerkinElmer), wherein kinetic measurements of NADPH fluorescence (Ex 340 nm, Em 450 nm) were acquired (8 minute kinetic read, see Table 1). Read 1 was utilized to assess the capacity of a compound to serve as an rTrxR1 substrate, i.e. a decrease in NADPH fluorescence compared to the no-compound background is an indication of a substrate behavior for that particular compound. For inhibitory activity of a compound, delta values, computed as the difference in fluorescence intensity between the first and last reads of an 8-minute time kinetic window, were used. All reagents were diluted in an assay buffer consisting of 50 mM Tris-HCl, pH 7.5, 2 mM EDTA, and 0.01% Tween-20.
Throughout the screen, reagent bottle and all liquid lines were made light-tight to minimize reagent degradation. All screening operations were performed on a fully integrated robotic system (Kalypsys, San Diego, CA) containing one RX-130 and two RX-90 anthropomorphic robotic arms (Staubli, Duncan, SC). Library plates were screened starting from the lowest and proceeding to the highest concentration, and a 'double-pinning' step of the highest concentration was required to access higher concentrations of compounds. Vehicle-only plates, with DMSO being pin-transferred to the columns 5-48, were inserted uniformly at the beginning and the end of each library in order to monitor and record any shifts in the background, which can be affected by reagent dispensers or loss in enzyme activity over time. […]
% is scaled to controls: 0 for no effect and ±100 for the full control effect; potency is read from the fitted curve at half-maximal effect.
Also: nearly all actives have a fitted effect of over 65% in size.

| SMILES | Potency | activity change, negative = inhibition |
| --- | --- | --- |
| COc1cc(Cl)c(C)cc1NC(=O)CSc1nnc(-c2ccco2)n1CC(C)C | 12.6 µM (active) | – |
| Cc1cc(N2CCN(c3cccc(C(F)(F)F)c3)CC2)n2nc(-c3ccccc3)nc2n1 | – | -7.51% |
| Cc1ccc(NC(=O)CSc2nc3ccccc3c3nc(CCn4cncc4C)nn23)cc1F | – | 11.5% [at 57.1 µM] |
| CCC(Sc1nc2n[nH]c(C)c2c(=N)n1-c1ccccc1Cl)C(=O)N(CC)CC (stereo not drawn) | – | -4.73% [at 57.1 µM] |
| CC(C)[C@@H](NC(=O)OC(C)(C)C)C(=O)NCC1CCC(C(=O)N[C@@H](Cc2ccccc2)C(=O)O)CC1 (stereo partly drawn) | – | 17.4% [at 57.1 µM] |
| COc1cc(NC(=O)c2nc3ccccc3nc2C)cc(OC)c1OC | – | -3.78% |
| O=C(c1cnn2c1NC(=C1CC1)C=C2C(F)F)N1CCc2ccccc2C1 | – | -19.6% |
| CCN1CCN(C(c2cccnc2)c2cc(Cl)c3cccnc3c2O)CC1 (stereo not drawn) | 4.47 µM (active) | – |
| Cc1ccc(Cl)cc1NC(=O)CCC(=O)N1CC(C)Sc2ccccc21 (stereo not drawn) | – | 1.51% |
| COC(=O)c1c(NC(=O)CCCOc2ccccc2)sc2c1CCC(C)C2 (stereo not drawn) | – | 14.9% |
| COc1ccc(S(=O)(=O)NCC(c2ccc(N(C)C)cc2)N2CCCC2)cc1 (stereo not drawn) | – | 11.6% [at 57.1 µM] |
| O=C(CSc1oc(-c2ccc(F)cc2)nc1S(=O)(=O)c1ccc(Br)cc1)NC1CCCCC1 | – | 18.8% |
| C[C@H](CO)N1C[C@H](C)[C@H](CN(C)C(=O)Nc2ccc(C(F)(F)F)cc2)Oc2c(NC(=O)c3ccncc3)cccc2C1=O | 56.2 µM (active) | – |
| COc1ccccc1NC(=O)c1cc(C2CC2)nc2c1c(C)nn2-c1ccc(C)cc1 | – | 8.82% |
| O=C(NCCCc1ccccc1)c1ccc2c(c1)sc1nc(-c3ccc(F)cc3)cn12 | – | 3.74% |
| OC(CBr)CN1CCCCC1 (stereo not drawn) | – | -14.4% |
| Cc1ccc(Cc2cnc(N)s2)o1 | 22.4 µM (active) | – |
| NNc1cccc(C=Cc2ccccc2)cc1=O | 17.8 µM (active) | – |
| Cc1ccc(C2C=C(c3ccc(Cl)cc3)Nc3nc(NC(=O)CCC(=O)O)nn32)cc1 (stereo not drawn) | – | -15.9% [at 57.1 µM] |
| Cc1ccccc1-n1nc(C)c2c1N=C1C(Cl)=CC(Cl)=CN1C2c1ccc(C(=O)O)cc1 (stereo not drawn) | 12.6 µM (active) | – |
| O=C(NCC1CC1)C1(C(F)(F)F)C/C(=C\CCO)CCCO1 (stereo not drawn) | – | 18.4% [at 57.1 µM] |
| Cc1ccccc1-c1nc(CS(=O)(=O)CC(=O)Nc2cc(Cl)cc(Cl)c2)c(C)o1 | – | 6.11% |
| Cc1cc(C)nc(NC(=O)Nc2ccccc2C(F)(F)F)n1 | – | 6.03% [at 57.1 µM] |
| CCN1CCC(N(Cc2ccc(F)cc2)C(=O)Nc2cc(C)ccc2C)CC1 | inactive | – |

| SMILES | Potency | activity change, negative = inhibition |
| --- | --- | --- |
| CC(=O)c1ccc[n+](C(C)CCC(C)[n+]2cccc(C(C)=O)c2)c1 (stereo not drawn) | – | 9.71% |
| O=C1O/C(=C\c2ccc(O)cc2)C(O)=C1c1ccc(O)cc1 | – | 0.176% |
| Fc1ccc(-c2ccc(-c3nn4c(-c5ccco5)nnc4s3)o2)cc1 | 35.5 µM (active) | – |
| O=C(Nc1ccccc1)c1ccccc1OCc1ccccc1 | – | 17.6% |
| CCOC(=O)c1ccccc1NC(=O)c1nn(-c2ccc(OC)c(Cl)c2)c(=O)c2c1c1ccccc1n2C | – | 15.4% |
| COc1ccccc1C(=O)OCC(=O)NCCNC(=O)COC(=O)c1ccccc1OC | – | -10.2% |
| Oc1ccc(Br)cc1C1C=C(c2ccc3c(c2)OCO3)NC(c2ccc(Cl)cc2)N1 (stereo not drawn) | – | -18.3% |
| O=C(/C=C/c1ccc([N+](=O)[O-])o1)NNC(=O)c1ccc(F)cc1 | 3.16 µM (active) | – |
| COc1ccc(C(=O)COC(=O)CCCC(=O)Nc2cc(C(F)(F)F)ccc2Cl)cc1 | – | -7.49% |
| COc1ccc2c(c1OC)C(=O)OC2Nc1nc(-c2ccccc2)cs1 (stereo not drawn) | 4.47 µM (active) | – |
| CCOC(=O)c1ccc(N2C(=O)CC(N3CCC(C(=O)OCC)CC3)C2=O)cc1 (stereo not drawn) | – | -18.9% |
| COc1ccc(OC)c(NC(=O)Cn2c(=O)n(Cc3ccccc3)c(=O)c3ccccc32)c1 | – | 23.8% |
| Cc1cccc2sc(N(CCCN(C)C)C(=O)CCS(=O)(=O)c3ccccc3)nc12 | 15.8 µM (active) | – |
| CCN(CC)/[N+]([O-])=N/OCOC(=O)Cc1c(C)n(C(=O)c2ccc(Cl)cc2)c2ccc(OC)cc12 | – | 13.3% [at 0.457 µM] |
| O=C(NC1CC(=O)N(c2ccc(Cl)cc2)C1)C1CCCC1 (stereo not drawn) | inactive | – |
| Cc1ccc(Cn2c(=O)n(Cc3nc(-c4ccccc4)no3)c(=O)c3cc4c(cc32)OCO4)cc1 | – | 6.4% |
| COc1ccc(CNC(=O)CS(=O)Cc2nc(-c3cccc(C)c3)oc2C)cc1 (stereo not drawn) | – | -11.3% |
| O=[N+]([O-])c1cc(-c2nc(-c3ccccc3)no2)ccc1NCc1ccco1 | – | 17.5% |
| O=C(Nc1ccc2nc(SCC(=O)N3CCCc4ccccc43)sc2c1)c1ccc(Cl)cc1 | – | 38.1% |
| CCOc1ccccc1NC(=O)CCn1cnnn1 | – | -3.59% [at 57.1 µM] |
| O=[N+]([O-])c1ccc(N/N=C2/CCCCC2c2ccccn2)c([N+](=O)[O-])c1 (stereo not drawn) | 3.55 µM (active) | – |
| Cc1ccc(NC(=O)c2cc(-c3ccc(C)o3)nc3ccccc23)nc1 | 14.1 µM (active) | – |
| COc1cccc(-c2nc(CS(=O)(=O)CC(=O)N3CCN(c4cc(C)ccc4C)CC3)c(C)o2)c1 | – | -6.98% |
| CCOc1ccccc1NC(=O)C1CCCN(S(=O)(=O)c2cn(C)cn2)C1 (stereo not drawn) | – | 13.5% [at 57.1 µM] |
